“And” between values parts separate entries of the source, which are not always exact repeats. Identical values can stand only once. Inconclusive results are not listed. Where a call stands in place of a potency, no number is given. The source holds several records for some structures; these can differ, active in one and inactive in another. The source made the active and inactive calls. Calls come from the whole dose curve; as a rule, active = well fitted cell-killing curve with a large enough effect in the repeat runs; inconclusive = weak or mixed curves; inactive = no such curve, though single readings can be large or run the other way. Residues, ends and D or L forms follow the SMILES beside them.
Assay: qHTS assay for identifying genotoxic compounds that show differential cytotoxicity against isogenic chicken DT40 cell lines with known DNA damage response pathways - Rad54/Ku70 mutant cell line (AID 743015); note: nearly all actives have a fitted effect of over 60% in size
Settings: DT40 Rad54/Ku70 mutant viability, CellTiter-Glo, 40 h; series mostly up to 66.8 µM
Excerpt: National Center for Advancing Translational Sciences [NCATS]
NIH Chemical Genomics Center [NCGC]
U.S. Environmental Protection Agency [EPA]
National Institutes of Environmental Health Sciences [NIEHS]
National Toxicology Program [NTP]
U.S. Food and Drug Administration [FDA]
DNA repair pathways play a critical role in cellular homeostasis by repairing DNA damage induced by endogenous processes and xenobiotics. Isogenic chicken DT40 cell lines deficient in different DNA repair pathways can be used to identify genotoxic compounds and aid in characterizing the nature of the DNA damage induced. Two DNA repair-deficient cell lines with disrupted genes, Rad54/Ku70 or Rev3, were used to screen the Tox21 10K compound library. Possible genotoxicity was based on the presence of a significant increase in cytotoxicity in one or more of the DNA repair-deficient cell lines compared to that observed in the parental DNA repair-proficient cell line. CellTiter Glo viability assay (Promega, Madison, WI) was used to measure cell viability in these cells after compound treatment. This assay includes the data from the Rad54/Ku70 mutant cell line.
Tox21 Assay Protocol Summary:
300 DT40 mutant cells in 5 uL/well were dispensed into white, solid-bottom 1536-well plates using a Multidrop Combi (ThermoFisher Scientific, Waltham, MA) dispenser. After the assay plates were incubated at 37 C/5% CO2 for approximately 0.5 hour, 23 nL of compounds dissolved in DMSO, positive controls or DMSO only was transferred into the assay plate by a pintool work station (Kalypsys, San Diego, CA). The assay plates were incubated at 37 C/5% CO2 for 40 hours. After 5 uL per well of CellTiter-Glo reagent was added into each well of the assay plates, the plates were incubated for 30 min at room temperature and the luminescence intensity of the plates was measured using a ViewLux (PerkinElmer, Shelton, CT) plate reader.
Potency is the fitted concentration of half-maximal effect.

| SMILES | Potency |
| --- | --- |
| CCCCCCCCCC(=O)NO | inactive |
| CC(C)OC(=O)Nc1ccc2nc(-c3cscn3)[nH]c2c1 | 2.37 µM (active) |
| N[C@H](C(=O)O)[C@@H]1CC(Cl)=NO1 | 2.98 µM (active) |
| O=C(O)C[C@H](O)C[C@H](O)/C=C/c1c(C2CC2)nc2ccccc2c1-c1ccc(F)cc1 | 1.68 µM (active) |
| CC(C)c1ccc2sc3ccccc3c(=O)c2c1 | 54.5 µM (active) |
| CCCC(CCC)C(=O)OC1C[C@H]2CC[C@@H](C1)[N+]2(C)C (stereo not given in full) | inactive |
| CC(C)[C@H](NC(=O)[C@H](CC(=O)O)NC(=O)[C@H](CCCCN)NC(=O)[C@@H](N)CCCN=C(N)N)C(=O)N[C@@H](Cc1ccc(O)cc1)C(=O)O (H-RKDVY-OH) | inactive |
| CO[C@H]1C[C@@H]2CC[C@@H](C)[C@@](O)(O2)C(=O)C(=O)N2CCCC[C@H]2C(=O)O[C@H]([C@H](C)C[C@@H]2CC[C@@H](O)[C@H](OC)C2)CC(=O)[C@H](C)C=C(C)[C@@H](O)[C@@H](OC)C(=O)[C@H](C)C[C@H](C)/C=C/C=CC=C1C | 3.3 nM (active) and 5.3 nM (active) |
| CCCCCCCC[N+](C)(C)CCCCCCCC | 1.33 µM (active) and 944 nM (active) |
| C=CC(N)CCC(=O)O (stereo not given) | inactive |
| CO/N=C(\C(=O)N[C@@H]1C(=O)N2C(C(=O)[O-])=C(C[n+]3ccc(N)n3CCO)CS[C@H]12)c1csc(N)n1 | inactive |
| O=C(O)Cc1nn(Cc2ccc(Br)cc2F)c(=O)c2ccccc12 | inactive |
| Cc1cc(F)ccc1-c1cc(N2CC[C@@H](O)[C@H]2CO)ncc1N(C)C(=O)C(C)(C)c1cc(C(F)(F)F)cc(C(F)(F)F)c1 | 10.7 µM (active) |
| CCCn1c(=O)[nH]c(=O)c2[nH]cnc21 | inactive |
| CCN1\C(=C/C=C/C=C/c2sc3ccccc3[n+]2CC)Sc2ccccc21 | 168 nM (active) and 335 nM (active) |
| CO/N=C(\C(=O)N[C@@H]1C(=O)N2C(C(=O)[O-])=C(C[n+]3cccc4c3CCC4)CS[C@H]12)c1csc(N)n1 | inactive |
| CC12CCC(C[N+](C)(CCC[N+](C)(C)C)C1)C2(C)C (stereo not given) | inactive |
| CC(C)(COP(=O)(O)OP(=O)(O)OC[C@H]1O[C@@H](n2cnc3c(N)ncnc32)[C@H](O)[C@@H]1OP(=O)(O)O)C(O)C(=O)NCCC(=O)NCCS (stereo not given in full) | inactive |
| CCCCC[C@H](O)/C=C/[C@@H]1[C@@H](C/C=C\CCCC(=O)O)[C@@H](O)C[C@H]1O | inactive |
| NCCO/C=C/[C@H](N)C(=O)O | inactive |

| SMILES | Potency |
| --- | --- |
| CCCOC(=O)c1ccc(O)cc1 | inactive and 65.5 µM (active) |
| COc1cccc(-c2ccc(/C=C\CN3CCCCCC3)cc2Cl)c1 | 2.16 µM (active) |
| CC(=O)[C@]1(O)Cc2c(O)c3c(c(O)c2[C@@H](O[C@H]2C[C@H](N)[C@H](O)[C@H](C)O2)C1)C(=O)c1ccccc1C3=O | 0.0033 µM (active) |
| COC(=O)C[C@](O)(CCCC(C)(C)O)C(=O)O[C@@H]1C(OC)=CC23CCCN2CCc2cc4c(cc2[C@H]13)OCO4 (stereo not given in full) | 0.0237 µM (active) |
| C[Se]CC[C@H](N)C(=O)O | inactive |
| CC1(C)S[C@@H]2[C@H](NC(=O)[C@@H](NC(=O)N3CCNC3=O)c3ccccc3)C(=O)N2[C@H]1C(=O)O | inactive |
| CCOC(=O)[C@H](CCc1ccccc1)N[C@@H](C)C(=O)N1[C@H](C(=O)O)C[C@H]2CCCC[C@@H]21 | inactive |
| N=C(N)n1cccn1 | inactive |
| CN(C)CCOc1ccc(/C(=C(/CCCl)c2ccccc2)c2ccccc2)cc1 | 9.44 µM (active) and 2.03 µM (active) |
| CS(=O)(=O)c1ccc([C@@H](O)[C@@H](COC(=O)CN)NC(=O)C(Cl)Cl)cc1 | 7.5 µM (active) |
| CCCCC/C=C\C=C\C(=O)OCC | 12.7 µM (active) |
| CNCC(=O)N[C@@H](CCCN=C(N)N)C(=O)N[C@H](C(=O)N[C@@H](Cc1ccc(O)cc1)C(=O)N[C@H](C(=O)N[C@@H](Cc1cnc[nH]1)C(=O)N1CCC[C@H]1C(=O)N[C@@H](C)C(=O)O)C(C)C)C(C)C | inactive |
| COc1cc2c(cc1O)CCN[C@]21CS[C@@H]2c3c(OC(C)=O)c(C)c4c(c3[C@H](COC1=O)N1[C@@H]2[C@H]2c3c(cc(C)c(OC)c3O)C[C@@H]([C@@H]1O)N2C)OCO4 | 0.0001 µM (active) |
| O=C(O)COc1ccc(C(=O)c2cccs2)c(Cl)c1Cl | inactive |
| CN(C[C@@H](CC[N+]12CCC(C3CCCCC3)(CC1)CC2)c1ccc(Cl)c(Cl)c1)C(=O)c1cc(C(F)(F)F)cc(C(F)(F)F)c1 | 8.63 µM (active) |
| N[C@H](CO)C(=O)O | inactive |
| CCSCC | inactive |
| O=P(O)(O)OP(=O)(O)OP(=O)(O)O | inactive |
| NS(=O)(=O)c1cc(Cl)c(Cl)c(S(N)(=O)=O)c1 | inactive |
| COc1ccc([C@@H]2CC(=O)c3c(O)cc(O[C@@H]4O[C@H](CO[C@@H]5O[C@@H](C)[C@H](O)[C@@H](O)[C@H]5O)[C@@H](O)[C@H](O)[C@H]4O)cc3O2)cc1O | inactive |

Source: PubChem BioAssay (Tox21)
